Source: PubChem (NMMLSC)
Pemphigus Ab inh – human desmoglein-3 autoantibody binding inhibition | P32926 | DSG3-coupled beads, scFv-anti-DSG3-GFP binding, flow cytometry; active compounds read low | binding (percent of control), % at 10 µM | actives 0.48% (n = 310,000) | AID 588358;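 active = binding more than 3 SD below its plate's average and above zero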;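 note: hits lower antibody fragment binding to DSG3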
CIT2-GFP yeast – yeast TOR pathway CIT2-GFP modulation; actives 0.065% (n = 320,000); AID 2029; GFP response vs DMSO, % at 10 µM; S. cerevisiae CIT2-GFP strain, flow cytometry, 3 h; 100 means same as DMSO wells;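 active = GFP response relative to DMSO above a set limit, near the screen mean plus 3 SD, cut at about 150% in these data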;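 note: ratio of well median GFP fluorescence to mean of DMSO wells on the plate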
MEP2 TOR yeast – alters MEP2-GFP fluorescence in TOR pathway yeast screen | S. cerevisiae MEP2-GFP strain, flow cytometry GFP, 3 h; 100% = DMSO control level | actives 0.51% (n = 330,000) | AID 2016 | GFP response vs DMSO, % at 10 µM;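 active = GFP response versus DMSO above a set limit, roughly screen mean plus 3 SD, cut at about 180% in these data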;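 note: median GFP fluorescence of the barcode-gated MEP2-GFP cells per well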
LAP4-GFP MLPCN – modulators of TOR pathway LAP4-GFP in S. cerevisiae | S. cerevisiae LAP4-GFP multiplex, flow cytometry GFP, 3 h; median GFP as percent of DMSO wells | GFP response vs DMSO, % at 10 µM | actives 0.34% (n = 320,000) | AID 2023;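 active = GFP response vs DMSO above a set limit, about the screen mean plus 3 SD, cut at about 150% in these data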
RPL19A-GFP yeast – modulators of TOR pathway RPL19A-GFP in S. cerevisiae; S. cerevisiae RPL19A-GFP strain, flow cytometry, 3 h; active compounds read low; percent response vs DMSO, % at 10 µM; actives 0.3% (n = 330,000); AID 2025;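 active = percent response vs DMSO below 50%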;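 note: median channel GFP fluorescence of the barcoded RPL19A-GFP strain; ratio of sample median GFP to plate DMSO average so 100% = DMSO; lower means less RPL19A-GFP as with rapamycin TOR inhibition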
AGP1-GFP MLPCN – modulators of TOR pathway AGP1-GFP in S. cerevisiae; S. cerevisiae AGP1-GFP multiplex flow cytometry, 3 h; GFP as percent of DMSO wells; GFP response vs DMSO, % at 10 µM; actives 0.02% (n = 320,000); AID 2066;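 active = GFP response relative to DMSO above a set limit, near screen average plus 3 SD, cut at about 150% in these data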;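 note: median GFP channel fluorescence of the gated AGP1 strain per well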
LAP4-GFP pick2 – second confirmation of modulators of TOR reporter LAP4-GFP in yeast; shares compounds with LAP4-GFP MLPCN; S. cerevisiae LAP4-GFP strain, flow cytometry GFP, 3 h; GFP response vs DMSO, % at 10 µM; actives 20% (n = 590);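 active = GFP signal as percent of the solvent control above about 150%, meaning raised reporter expression, limit read from the data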;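 note: ratio of well median GFP fluorescence to plate DMSO mean so 100% = DMSO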
MEP2 cherry2 – yeast MEP2-GFP modulation, second cherry pick; shares compounds with LAP4-GFP MLPCN; S. cerevisiae MEP2-GFP strain, flow cytometry GFP, 3 h; GFP response vs DMSO, % at 10 µM; actives 10% (n = 590); AID 2622;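 active = GFP signal above 150% of the solvent control wells, that is a rise of more than half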;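 note: median channel GFP fluorescence of all gated yeast cells per well; ratio of median GFP to plate DMSO average so 100% = DMSO level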
RPL19A GFP CP2 – reconfirmed modulator of RPL19A-GFP TOR reporter in yeast | GFP response vs DMSO, % at 10 µM | AID 2623 | actives 3% (n = 590) | S. cerevisiae RPL19A-GFP strain, flow cytometry GFP, 3 h; active compounds read low; 100% means same as DMSO wells | shares compounds with LAP4-GFP MLPCN;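 active = under 65% GFP response relative to DMSO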;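 note: median GFP channel fluorescence per well over the all cells gate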
CIT2-GFP pick2 – second confirmation of modulators of TOR reporter CIT2-GFP in yeast | actives 8% (n = 590) | GFP response vs DMSO, % at 10 µM | shares compounds with LAP4-GFP MLPCN | S. cerevisiae CIT2-GFP strain, flow cytometry GFP, 3 h; DMSO control wells read 100%;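 active = GFP response vs DMSO above about 150%, limit read from the data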;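 note: median green fluorescence per well over all gated yeast cells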
AGP1 GFP CP2 – reconfirmed modulator of AGP1-GFP TOR reporter in yeast; shares compounds with LAP4-GFP MLPCN; S. cerevisiae AGP1-GFP strain, flow cytometry GFP, 3 h; percent response vs DMSO, % at 10 µM; 590 tested, under 10 active; AID 2643;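 active = over 150 percent of DMSO response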;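 note: median GFP channel fluorescence over all cells without mother daughter split; sample median GFP divided by mean DMSO control so 100% equals DMSO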
s288c autofluor – compound is autofluorescent in yeast s288c cells. fluorescence change (kMESF span) at 33 µM. S. cerevisiae s288c, 520 nm autofluorescence, flow cytometry, 3 h; active compounds read high; zero means same as solvent-only cells. shares compounds with LAP4-GFP MLPCN. 610 tested, under 10 active. AID 2757;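 active = fluorescence span over the dose series, or activity score, above about 33, limit read from the data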
Numbers without * were called inactive; ? = inconclusive; · = no result shown. Shown are actives, neighbours in structure and some others; about 1.2% of the full set was active somewhere.

SMILES	Pemphigus Ab inh	CIT2-GFP yeast	MEP2 TOR yeast	LAP4-GFP MLPCN	RPL19A-GFP yeast	AGP1-GFP MLPCN	LAP4-GFP pick2	MEP2 cherry2	RPL19A GFP CP2	CIT2-GFP pick2	AGP1 GFP CP2	s288c autofluor
CCn1c(=O)c(C(=O)Nc2nc3ccccc3[nH]2)c(O)c2ccccc21	96	84	126	176*	67	40	·	·	·	·	·	4.4
C#CCOc1ccc2ccccc2c1/C=C(/C#N)c1ccc(C(=O)O)cc1	101	85	101	100	97	83	·	·	·	·	·	·
O=C(CC(=O)c1ccccc1)Nc1ccccc1C(F)(F)F	104	94	105	87	98	95	101	102	101	97	97	·
Cc1cccn2c(=O)c3cc(C#N)c(=N)n(CCCN4CCOCC4)c3nc12	111	78	115	78	63	74	99	103	99	97	98	·
CCOC(=O)c1c(S(=O)(=O)N2CCC(C)CC2)c(C)n(C)c1C	125	100	98	100	97	102	·	·	·	·	·	·
O=C(CSC(=S)N1CCCC1)NCC(=O)Nc1ccccc1Br	120	98	97	115	102	118	·	·	·	·	·	·
CC(=O)c1ccc(S(=O)(=O)Nc2ccc(-c3ccc4nnc(C)n4n3)cc2)cc1	83	101	107	92	103	97	·	·	·	·	·	·
O=C1Nc2ccc(Br)cc2/C1=C/C(=O)c1ccc2c(c1)OCO2	108	92	86	131	94	99	·	·	·	·	·	-0.4
CCOC(=O)C1=C(COC(=O)COc2ccccc2C(C)C)NC(=O)NC1C (configuration not stated)	99	·	·	·	·	·	·	·	·	·	·	·
CCN1CCN(c2cc(C)c3cc(NC(=O)c4cccc(OC)c4)ccc3n2)CC1	92	90	154	100	60	49	102	96	101	118	99	·
COc1cccc(NC(=O)CC(=O)c2ccccc2)c1	100	96	100	98	97	91	106	103	100	93	94	·
O=C1N(c2ccccc2C(F)(F)F)O[C@]1(c1ccccc1)C1CCCC1	103	103	91	90	99	91	111	113	101	107	106	-0.1
Cc1ccnc(N2C(=O)c3cccc4c([N+](=O)[O-])ccc(c34)C2=O)c1	88	181*	312*	232*	111	75	·	·	·	·	·	6.2
CCN(CC(=O)Nc1ccccc1C(F)(F)F)C(=O)C1=COCCO1	102	103	101	105	98	109	·	·	·	·	·	·
CC1(C)C(=O)Nc2ccccc2N1C(=O)COc1ccccc1C#N	124	92	99	158*	87	117	100	100	98	107	99	·
CC1=NN(c2ccccc2)C(=O)/C1=C\c1c(C)[nH]n(-c2ccccc2)c1=O	·	98	99	92	96	97	103	103	100	103	99	·
CCCOc1ccc(C(=O)NNC(=S)NC(=O)c2ccco2)cc1	113	111	110	154*	112	113	·	·	·	·	·	1.1
O=C(Nc1ccc(Cl)cc1Cl)c1cccc(N2C(=O)C=CC2=O)c1	75	87	102	184*	64	90	·	·	·	·	·	1.5
CCc1cccc(C)c1NC(=S)N(CCN(C)C)C(C)c1ccco1 (configuration not stated)	100	103	95	104	98	107	·	·	·	·	·	·
N=c1c(C(=O)NCc2ccco2)cc2c(=O)n3ccccc3nc2n1Cc1ccccc1	101	?	131	97	67	23	·	·	·	·	·	·
COc1ccc(N=Nc2ccc(O)c3ncccc23)cc1	95	102	116	215*	96	98	·	·	·	·	·	0.51
COc1cccc2c(=O)c(C(=O)NCc3cccs3)c[nH]c12	106	88	98	101	93	97	101	103	100	98	103	0.5
O=S(=O)(/N=C(/Sc1ccccc1)c1ccccc1)c1ccccc1	96	62	90	190*	94	83	·	·	·	·	·	0.1
COc1ccccc1N1CCN(C(=O)CSc2ccccc2)CC1	97	105	107	111	102	97	·	·	·	·	·	·
CC(C)c1cc(-c2cc(C(=O)Nc3ccccc3)on2)nc(NCC2CC2)n1	·	80	107	104	92	91	99	106	100	93	99	·
SMILES	Pemphigus Ab inh	CIT2-GFP yeast	MEP2 TOR yeast	LAP4-GFP MLPCN	RPL19A-GFP yeast	AGP1-GFP MLPCN	LAP4-GFP pick2	MEP2 cherry2	RPL19A GFP CP2	CIT2-GFP pick2	AGP1 GFP CP2	s288c autofluor
CCOC(=O)c1ccc2c(c1)sc(=NC(=O)c1ccco1)n2CCOC	66	105	116	132	103	114	·	·	·	·	·	·
Cc1c(C)c2cccnc2c2ncccc12	111	80	89	183*	90	69	118	133	97	117	99	·
NC(=O)C1CCN(C(=O)CCC(=O)c2cccs2)CC1	134	106	104	101	101	110	·	·	·	·	·	·
O=C1OCCN1C(=O)[C@H]1[C@H](c2ccc(Cl)cc2)C(c2ccc(F)cc2)=NN1c1ccc(Br)cc1	102	·	·	·	·	·	·	·	·	·	·	·
COc1ccc(N(CC(=O)NC2CCCC2)S(=O)(=O)c2ccc(NC(C)=O)cc2)cc1	108	104	104	95	103	104	·	·	·	·	·	·
O=C(c1ccccc1)c1ccccc1N1C(=O)C=CC1=O	·	70	87	327*	81	85	·	·	·	·	·	1.1
